ARNT-TACC3 inh: disruptors of ARNT/TACC3 protein interaction, primary screen, biochemical, AlphaScreen, single concentration; Transforming acidic coiled-coil-containing protein 3 (Homo sapiens), Q9Y6A5; AlphaScreen His-ARNT PAS-B/GST-TACC3 binding, luminescence; TACC3 fragment carries E629A point mutation; inhibition, % at 9.99 µM; 390,000 tested, 0.66% active;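 active = mean inhibition of replicates at least 50% and at least half of replicates each reaching 50%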;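 also: 0% = complete ARNT plus TACC3 wells and 100% = ARNT alone without TACC3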
CendR NRP1 mod: modulators of CendR peptide binding to NRP-1, primary screen, biochemical, fluorescence polarization, uHTS | 360,000 tested, 0.85% active | inhibition, % at 25 µM | AID 602438, 2012 | FAM-RPARPAR peptide binding to NRP-1 | Neuropilin-1 (Homo sapiens), O14786;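 active = inhibition or corrected inhibition above about 18%, plus a signal ratio from 0.5 to 1.5, limit read from the data, passing the limit was not always enough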
PglD inh: C. jejuni PglD acetyltransferase inhibitors, primary screen, biochemical, DTNB colorimetric, single point; inhibition, % at 12.5 µM; purified PglD enzyme, DTNB colorimetric CoA detection; 360,000 tested, 0.098% active; UDP-N-acetylbacillosamine N-acetyltransferase PglD (Campylobacter jejuni); in the data active = inhibition above about 16%, passing the limit was not always enough
ERp5 block: inhibitors of ERp5-driven insulin aggregation, primary screen, biochemical, turbidity, absorbance 650 nm, single point; 350,000 tested, 0.05% active; Protein disulfide-isomerase A6 (Homo sapiens), Q15084; inhibition, % at 9.99 µM; 90 min;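 active = mean replicate inhibition above about 25%, with every replicate also reaching it, limit read from the data, passing the limit was not always enough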
ALR H2O2 inh: inhibitors of human ALR sulfhydryl oxidase, primary screen, biochemical, H2O2 detection, HRP-luminol luminescence, single point; inhibition, % (concentration not given with the values); FAD-linked sulfhydryl oxidase ALR (Homo sapiens), P55789; purified ALR, DTT oxidation; 290,000 tested, 3.8% active;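 active = mean replicate inhibition above about 79%, with every replicate also reaching it, limit read from the data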
PDI inh: inhibitors of human PDI, primary screen, biochemical, turbidity, single point, plate reader; PDI insulin aggregation turbidity, A650, 90 min; Protein disulfide-isomerase (Homo sapiens), P07237; inhibition, % at 10 µM; AID 588391, 2011; 350,000 tested, 0.052% active;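 active = mean inhibition across replicates of 30% or more, whatever share of single replicates reach that level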
Target sequence (P07237 whole entry, looked up): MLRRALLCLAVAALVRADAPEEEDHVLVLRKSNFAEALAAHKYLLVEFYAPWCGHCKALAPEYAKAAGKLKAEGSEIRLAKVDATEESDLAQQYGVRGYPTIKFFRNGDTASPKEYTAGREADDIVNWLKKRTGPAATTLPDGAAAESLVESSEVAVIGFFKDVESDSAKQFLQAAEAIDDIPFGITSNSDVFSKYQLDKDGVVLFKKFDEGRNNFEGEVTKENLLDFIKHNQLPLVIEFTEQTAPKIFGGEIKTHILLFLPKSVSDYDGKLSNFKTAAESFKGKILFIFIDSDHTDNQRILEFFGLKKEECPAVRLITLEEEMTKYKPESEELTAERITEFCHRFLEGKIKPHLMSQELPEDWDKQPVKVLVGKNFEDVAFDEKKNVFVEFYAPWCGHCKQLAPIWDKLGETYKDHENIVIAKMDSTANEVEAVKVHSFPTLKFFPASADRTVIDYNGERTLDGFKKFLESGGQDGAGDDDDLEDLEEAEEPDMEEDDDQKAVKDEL
Numbers without * were called inactive; / = not tested or not shown; + = active, no number. This excerpt belongs to a sample that is enriched for hits.

SMILES	ARNT-TACC3 inh	CendR NRP1 mod	PglD inh	ERp5 block	ALR H2O2 inh	PDI inh
CN(C)c1ccc(Nc2nc(N)c([N+](=O)[O-])c(N3CCOCC3)n2)cc1	15	9	/	11	99*	6
Cc1nc(SC(C)C(=O)c2c(N)n(C)c(=O)n(C)c2=O)c2c(C)c(C)sc2n1 (stereo unspecified)	-1	3	/	-2	91*	4
C[C@@H](NC(=O)C[C@H]1CC[C@@H]2[C@H](COC[C@@H](O)CN2C)O1)c1ccccc1	13	/	-4	-6	/	/
Cc1nc(-c2cccc(S(=O)(=O)N3CCCCC3)c2)cs1	-3	-7	/	1	23	0
COc1ccc(C2=CSC3=NCCN23)cc1OC	-1	-4	-3	-2	96*	6
Cc1cc(C(C#N)c2ccccc2F)n2ncnc2n1 (stereo unspecified)	27	9	3	-2	92*	0
O=C(C[C@H]1C[C@@H]2c3cc(NC(=O)CC4CC4)ccc3O[C@@H]2[C@@H](CO)O1)NCc1ccc(-c2ccccc2)cc1	0	/	1	63*	/	/
O=C1CC(c2ccccc2)c2c(O)cc(O)cc2O1 (stereo unspecified)	-5	11	1	/	27	-3
COc1ccc(NC(=O)Nc2ccc3c(c2)[C@@H]2C[C@@H](CC(=O)NC4CCCCC4)O[C@H](CO)[C@@H]2O3)cc1	-1	/	-1	1	/	/
CCN(CC)c1ccc(/C=N/NC(=O)c2cccc(N3CCCC3=O)c2)cc1	3	-3	/	4	97*	-3
c1cc(CNc2ccc(N3CCOCC3)cc2)ccn1	12	-2	/	/	99*	-4
Cc1cc(C(=O)Nc2cccc3c2O[C@H](CN(C)C(=O)Nc2ccc(F)cc2)[C@H](C)CN([C@H](C)CO)C3=O)n(C)n1	-6	/	-2	-3	/	/
O=C(CCl)Nc1ccccc1Sc1ccccc1	-5	4	-1	/	4	7
CCc1n[nH]c(=S)n1/N=C/c1ccc(N(C)c2ccccc2)cc1	17	8	7	5	3	2
COc1cccc(C(=O)N2C[C@@H]3[C@H](c4ccccc42)[C@@H](CO)N3C(=O)c2ccccc2)c1	-2	/	0	-3	/	/
N#Cc1ccsc1NC(=O)c1ccc2ncsc2c1	/	-143	5	4	/	6
COc1ccc(C(=O)NC(=S)NNC(=O)c2cnccn2)cc1OC	63*	3	4	/	98*	1
Cc1cc(C)c(O)c(-c2cc(C(=O)Nc3cccnc3)[nH]n2)c1	-4	-7	/	5	98*	3
C[C@H](CO)N1C[C@H](C)[C@H](CN(C)Cc2ccncc2)OCCCC[C@H](C)Oc2ccc(NC(=O)Nc3ccc(F)cc3)cc2C1=O	-2	/	-1	/	/	/
CN(C)C(=O)c1ccc(N=Nc2c(O)c3ccccc3[nH]c2=O)cc1	17	-2	-2	3	/	7
COc1ccccc1C(=O)N1CCN=C1SC	5	9	-1	/	-13	1
COc1ccc2[nH]c3c(=S)nc[nH]c3c2c1	0	2	/	-2	99*	8
O=C(Cc1ccc(F)cc1)N1CCN(c2ccc(F)cc2)CC1	-4	1	-2	0	/	6
COc1cc(CNc2ncc(-c3ccc(Cl)cc3)n2C)cc(OC)c1OC	5	1	13	2	95*	3
Cc1ccc(S(=O)(=O)Nc2ccc3c(c2)C(=O)N([C@@H](C)CO)C[C@H](C)[C@@H](CN(C)Cc2ccc(C(=O)Nc4ccccc4N)cc2)OCCCC[C@@H](C)O3)cc1	/	/	/	-5	/	/
SMILES	ARNT-TACC3 inh	CendR NRP1 mod	PglD inh	ERp5 block	ALR H2O2 inh	PDI inh
COc1cccc2cc(-c3csc(NC(=O)CCC(=O)NCCCN4CCC(C)CC4)n3)c(=O)oc12	0	-7	/	-10	9	-10
C[C@H](CO)N1C[C@H](C)[C@@H](CN(C)C(=O)Nc2ccc(C(F)(F)F)cc2)OCCCC[C@H](C)Oc2ccc(NC(=O)C3CCCCC3)cc2C1=O	-3	/	2	-1	/	/
Cn1c(SCc2ccccc2)nnc1-c1ccc(O)cc1	+	8	-6	0	-17	5
Cc1cc(-c2c(C)[nH]n(-c3ccccc3)c2=O)n[nH]1	/	12	/	2	81*	4
CSc1nc(/C=C2\C=Nc3ccccc32)c(O)n1C	43	-6	/	/	85*	7
COCCn1c(=NC(=O)CSC(C)=O)sc2cc(OC)ccc21	-5	15	2	-2	98*	/
O=C(Nc1ccccn1)c1cc2ccccc2cc1O	/	9	4	/	-1	-4
O=C(Nc1cccc(S(=O)(=O)N2CCCC2)c1)c1cccc(S(=O)(=O)N2CCOCC2)c1	3	0	-1	10	97*	5
Cc1ccc(NC(=O)C[C@H]2CC[C@H]3[C@@H](COc4ccc(NC(=O)C(C)C)cc4C(=O)N3C)O2)cc1	12	/	0	12	/	/
Nn1c(-c2ccco2)n[nH]c1=S	-6	-6	/	/	1	6
CCOC(=O)c1cc2c(=O)n3ccccc3nc2n(CC2CCCO2)c1=NC(=O)/C=C/c1ccccc1 (stereo unspecified)	-3	29*	2	4	-10	4
CCC(=O)N1CCCCN2[C@H](CO)[C@H](c3ccc(/C=C/c4ccccc4)cc3)[C@H]2C1	6	/	1	1	/	/
Cn1c(CSc2ccccc2)c(C#N)c2ccccc21	-4	-2	5	/	-2	1
Cc1cc(CNC(=O)COc2ccccc2)c2ccccc2n1	/	0	/	2	/	-1
COc1cccc(NC(=O)CSc2nnc(-c3ccco3)c(-c3ccco3)n2)c1	/	-29	-1	1	99*	0
CCCNC(=O)C[C@H]1CC[C@@H]2[C@H](COC[C@@H](O)CN2C(=O)c2cccnc2)O1	-1	/	1	3	/	/
Cc1ccc(CNc2nc3c([nH]2)c(=O)n(C)c(=O)n3C)cc1	1	6	-1	/	2	8
O=C(NC1CCCCCCC1)C1CCCN(S(=O)(=O)c2cnc[nH]2)C1 (stereo unspecified)	-11	8	-3	-10	95*	9

Assay outcomes: PubChem BioAssay, several laboratories
